# The campaign covered roughly 340,000 compounds. About 1,000 (0.29%) were called active. Rule as the data show it: inconclusive = inhibition above about 27% without an active follow-up result; inactive = below that. Only a sample is shown. Potency and affinity values are given separately.
# Assay: NS1A inhibition, H1N1 influenza, cell based functional assay (AID 504329)
# Conditions: percent inhibition, at 12.5 µM, hits give high values
row,Compound,inhibition
1,O=C(CP(=O)(O)CC(=O)c1ccccc1)c1ccccc1,5.59% (inactive)
2,O=C1c2cccnc2C(=O)N1CNc1ccc(Cl)cc1,3.28% (inactive)
3,COc1cccc(C(=O)NCCS(=O)(=O)NCc2cccnc2)c1,-2.08% (inactive)
4,CC(C)CCNC(=O)C(CC(C)C)N(Cc1ccc2c(c1)OCO2)C(=O)c1snc(C(N)=O)c1N (stereo unspecified),6.77% (inactive)
5,C=CCC1(C#N)C(SC)=NC2=C(C(=O)CC(C)(C)C2)C1c1ccc(Br)cc1 (stereo unspecified),-5.14% (inactive)
6,O=C(CN1C(=O)COc2ccccc21)Nc1ccc2c(c1)OCCO2,0.43% (inactive)
7,O=C(CN1C(=O)COc2ccccc21)Nc1ccccc1F,2.27% (inactive)
8,CCOC(=O)c1c(NC(=O)COC(=O)c2ccccn2)sc(C(=O)N(C)C)c1C,-8.42% (inactive)
9,CCOC(=O)c1sc(NC(=O)CNCc2cccnc2)c(C(=O)OCC)c1C,-2.69% (inactive)
10,COCCN(C(=O)c1csnn1)C(C(=O)NC1CCCCC1)c1ccccc1F (stereo unspecified),-4.23% (inactive)
11,CCCSc1ccc([C@H]2N[C@@](C)(C(=O)OC)[C@H]3C(=O)N(C)C(=O)[C@@H]23)cc1,6.02% (inactive)
12,COC(=O)c1cc2cc(NS(=O)(=O)c3ccc(C)cc3)ccc2s1,-3.1% (inactive)
13,Oc1[nH]c2ccc(Br)cc2c1N=NC(=S)Nc1ccc(F)cc1,-7.69% (inactive)
14,O=C(N=Nc1c(O)[nH]c2ccccc12)c1ccc(CN2CCOCC2)cc1,7.41% (inactive)
15,NC(=S)N=Nc1c(O)[nH]c2ccccc12,14.1% (inactive)
16,N=C(N)N=Nc1c(O)[nH]c2ccc(Br)cc12,-0.68% (inactive)
17,Cc1ccc(N(CC(=O)NC2CCCCC2)C(=O)CNC(=O)c2ccco2)cc1C,7.87% (inactive)
18,CC(C)c1ccc(C(=O)OCC(=O)NC2CCCC2)cc1,1.66% (inactive)
19,CCOc1ccc(N2CC(O)(c3cccs3)[N+]3=C2CCCC3)cc1 (stereo unspecified),2.37% (inactive)
20,COc1ccccc1C(=O)NC(CCSC)C(=O)NCc1ccncc1 (stereo unspecified),-4.75% (inactive)
21,CCc1cc2c(=O)oc(-c3ccc(F)cc3)nc2s1,-6.8% (inactive)
22,COC(=O)C1CC2=C(CCC2=O)N(c2ccccc2)C1=O (stereo unspecified),-7.88% (inactive)
23,Cc1ccc(S(=O)(=O)N(C)C)cc1NC(=O)COC(=O)/C(=C/c1ccc(F)cc1)c1cccs1,-0.58% (inactive)
24,O=C1/C(=C/c2ccccc2)Nc2ccccc21,14.7% (inactive)
25,O=C1Nc2ccccc2C1=O,0.1% (inactive)
26,O=C(COC(=O)CN1C(=O)COc2ccccc21)NCc1ccc(F)cc1,-6.84% (inactive)

# Reference: PubChem BioAssay AID504329 (Southern Research Specialized Biocontainment Screening …, 2011)
